According to PubChem BioAssay (Tox21):
“And” between values parts separate entries of the source, which are not always exact repeats. Identical values can stand only once. Records with an inconclusive call do not appear. Entries that show only a call come without a potency. A structure can be active in one record and inactive in another. The source made the active and inactive calls. Unless noted, calls come from the whole dose curve; as a rule, active = well fitted curve in the direction sought with a large enough effect in the repeat runs; inconclusive = weak or mixed curves; inactive = no such curve, though single readings can be large; an effect the other way counts as inactive or inconclusive.

How the values were obtained:
[1] = qHTS assay to test for compound auto fluorescence at 535 nm (green) in HEK293 cells (AID 720680)
[2] = qHTS assay to test for compound auto fluorescence at 535 nm (green) in HEK293 cell free culture (AID 720682)
Summary of the method: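 Each library compound, or DMSO control, is added by pintool to medium alone, comprising DMEM and 10% FBS. Emission at 535 nm following 485 nm excitation is quantified against fluorescein.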

[3] = qHTS assay to test for compound auto fluorescence at 590 nm (red) in HEK293 cell free culture (AID 720683)
Summary of the method: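 Tox21 10K library compounds were pinned into cell-free DMEM with 10% FBS and fluorescence was read at excitation 540 nm. Activity is expressed as Rose Bengal sodium equivalency.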

[4] = qHTS assay to test for compound auto fluorescence at 535 nm (green) in HepG2 cell free culture (AID 720686)
[5] = qHTS assay to test for compound auto fluorescence at 460 nm (blue) in HepG2 cells (AID 720687)
Summary of the method: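 Cells (2,000/well in MEM with 10% FBS) attached overnight at 37 C, then were exposed to compound or DMSO for 1 hr at 37 C, 5% CO2. Fluorescence read at Ex/Em 405/460 nm, expressed as triamterene-equivalent signal.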

[6] = qHTS assay to identify small molecule antagonists of the glucocorticoid receptor (GR) signaling pathway - cell viability counter screen (AID 720693); note: nearly all actives have a fitted effect of over 55% in size
[7] = qHTS assay for identifying genotoxic compounds that show differential cytotoxicity against isogenic chicken DT40 cell lines with known DNA damage response pathways - wild type cell line (AID 743012); note: nearly all actives have a fitted effect of over 60% in size; note: potency is the fitted concentration of half-maximal effect
Summary of the method: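 Cells (DT40 wild type, 300/well) are treated with DMSO-dissolved compounds after a ~0.5 h pre-incubation and kept 40 h at 37 C/5% CO2. Viability is then measured by CellTiter-Glo luminescence following 30 min at room temperature.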

[8] = qHTS assay for identifying genotoxic compounds that show differential cytotoxicity against isogenic chicken DT40 cell lines with known DNA damage response pathways - Rev3 mutant cell line (AID 743014); note: nearly all actives have a fitted effect of over 55% in size; note: potency is the fitted concentration of half-maximal effect
[9] = qHTS assay for identifying genotoxic compounds that show differential cytotoxicity against isogenic chicken DT40 cell lines with known DNA damage response pathways - Rad54/Ku70 mutant cell line (AID 743015); note: nearly all actives have a fitted effect of over 60% in size; note: potency is the fitted concentration of half-maximal effect
[10] = qHTS assay to identify small molecule antagonists of the androgen receptor (AR) signaling pathway - cell viability counter screen (AID 743033; note: nearly all actives have a fitted effect of over 45% in size)
[11] = qHTS assay to identify small molecule antagonists of the androgen receptor (AR) signaling pathway using the MDA cell line - cell viability counter screen (AID 743041; note: nearly all actives have a fitted effect of over 45% in size)
Summary of the method: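 MDA-kb2 AR-luc human breast carcinoma cells (MMTV-luciferase, AR/GR responsive) were treated with compounds plus R1881 agonist for 16 h at 37 °C. Viability was read as CellTiter-Fluor fluorescence in the same wells as the reporter assay.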

[12] = qHTS assay to identify small molecule antagonists of the thyroid receptor (TR) signaling pathway - cell viability counter screen (AID 743064); note: nearly all actives have a fitted effect of over 50% in size; note: potency is the fitted concentration of half-maximal effect
Summary of the method: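 CellTiter-Fluor readout, 30 min at 37 °C/5% CO2, following 23.5 h incubation of GH3.TRE-Luc cells with test compound and 1 nM T3 (final).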

[13] = qHTS assay to test for compound auto fluorescence at 590 nm (red) in HepG2 cell free culture (AID 720684)
Summary of the method: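 Red fluorescence (540 nm excitation, 590 nm emission) was measured after compound transfer into cell-free MEM supplemented with 10% FBS. Values are equivalencies against Rose Bengal sodium.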

[14] = qHTS assay to test for compound auto fluorescence at 460 nm (blue) in HepG2 cell free culture (AID 720685)
Summary of the method: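 Compound (23 nL) or DMSO pinned into cell-free MEM with 10% FBS; blue fluorescence read at 405/460 nm excitation/emission, expressed as auto-fluorescence equivalency to triamterene.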

[15] = molecular target: Androgen receptor (Homo sapiens) (UniProt P10275); test: qHTS assay to identify small molecule antagonists of the androgen receptor (AR) signaling pathway (AID 743035; active = well fitted inhibition curve with a large enough effect in the signal ratio in the repeat runs, not every such curve was filed as active; the % refers to the signal ratio; note: potency is the fitted concentration of half-maximal effect)
Chain of Androgen receptor (Homo sapiens) (P10275 whole entry, looked up): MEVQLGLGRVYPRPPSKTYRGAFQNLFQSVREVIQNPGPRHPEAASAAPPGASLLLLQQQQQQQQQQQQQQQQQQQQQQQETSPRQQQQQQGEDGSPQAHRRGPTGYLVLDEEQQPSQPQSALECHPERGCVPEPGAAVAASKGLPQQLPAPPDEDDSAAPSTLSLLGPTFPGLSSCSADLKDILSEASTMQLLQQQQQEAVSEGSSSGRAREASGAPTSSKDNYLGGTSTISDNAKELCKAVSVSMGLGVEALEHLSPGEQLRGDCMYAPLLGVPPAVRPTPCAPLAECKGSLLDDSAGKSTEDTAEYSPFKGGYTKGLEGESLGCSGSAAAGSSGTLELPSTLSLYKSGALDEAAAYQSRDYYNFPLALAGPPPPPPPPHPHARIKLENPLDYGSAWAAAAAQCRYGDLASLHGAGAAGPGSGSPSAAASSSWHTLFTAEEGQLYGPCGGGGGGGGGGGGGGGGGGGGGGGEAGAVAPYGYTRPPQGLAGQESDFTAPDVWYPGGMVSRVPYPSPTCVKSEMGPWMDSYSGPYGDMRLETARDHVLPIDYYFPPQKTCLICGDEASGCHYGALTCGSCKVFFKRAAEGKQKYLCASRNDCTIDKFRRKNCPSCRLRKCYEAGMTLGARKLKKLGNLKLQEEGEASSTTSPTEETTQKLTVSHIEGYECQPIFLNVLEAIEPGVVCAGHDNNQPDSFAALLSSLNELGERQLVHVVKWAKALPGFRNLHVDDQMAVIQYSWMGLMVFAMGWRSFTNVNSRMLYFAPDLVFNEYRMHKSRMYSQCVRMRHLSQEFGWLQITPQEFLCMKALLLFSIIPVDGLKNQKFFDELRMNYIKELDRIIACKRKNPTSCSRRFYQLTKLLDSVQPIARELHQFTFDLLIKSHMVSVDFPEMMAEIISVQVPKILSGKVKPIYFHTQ
Summary of the method: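 Antagonism is scored as loss of R1881-driven beta-lactamase reporter expression in HEK293 cells carrying the reporter under a UAS element, after 16 h co-treatment at 37C and a 2 h room-temperature FRET substrate read.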

[16] = molecular target: Androgen receptor (Homo sapiens) (UniProt P10275); test: qHTS assay to identify small molecule agonists of the androgen receptor (AR) signaling pathway (AID 743036; active = well fitted activation curve with a large enough effect in the signal ratio in the repeat runs, with a control signal flat, not every such curve was filed as active; the % refers to the signal ratio)
Summary of the method: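 Following a 4 h settling period, AR-UAS-bla HEK293 cells were dosed with compounds for 16 h at 37C. A 2 h room-temperature incubation with LiveBLAzer B/G FRET substrate preceded the fluorescence measurement.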

[17] = molecular target: Androgen receptor (Homo sapiens) (UniProt P10275); test: qHTS assay to identify small molecule agonists of the androgen receptor (AR) signaling pathway using the MDA cell line (AID 743040; note: nearly all actives have a fitted effect of over 20% in size)
Summary of the method: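 MDA-kb2 breast carcinoma cells stably carrying an MMTV-driven luciferase reporter (AR- and GR-responsive) were seeded and held 5 h at 37C, 0% CO2, then exposed to compounds in DMSO for 16 h. Luminescence was read 30 min after ONE-Glo addition.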

[18] = molecular target: Glucocorticoid receptor (Homo sapiens) (UniProt P04150); test: qHTS assay to identify small molecule agonists of the glucocorticoid receptor (GR) signaling pathway (AID 720691; active = well fitted activation curve with a large enough effect in the signal ratio in the repeat runs, not every such curve was filed as active; the % refers to the signal ratio; note: potency is the fitted concentration of half-maximal effect)
Chain of Glucocorticoid receptor (Homo sapiens) (P04150 whole entry, looked up): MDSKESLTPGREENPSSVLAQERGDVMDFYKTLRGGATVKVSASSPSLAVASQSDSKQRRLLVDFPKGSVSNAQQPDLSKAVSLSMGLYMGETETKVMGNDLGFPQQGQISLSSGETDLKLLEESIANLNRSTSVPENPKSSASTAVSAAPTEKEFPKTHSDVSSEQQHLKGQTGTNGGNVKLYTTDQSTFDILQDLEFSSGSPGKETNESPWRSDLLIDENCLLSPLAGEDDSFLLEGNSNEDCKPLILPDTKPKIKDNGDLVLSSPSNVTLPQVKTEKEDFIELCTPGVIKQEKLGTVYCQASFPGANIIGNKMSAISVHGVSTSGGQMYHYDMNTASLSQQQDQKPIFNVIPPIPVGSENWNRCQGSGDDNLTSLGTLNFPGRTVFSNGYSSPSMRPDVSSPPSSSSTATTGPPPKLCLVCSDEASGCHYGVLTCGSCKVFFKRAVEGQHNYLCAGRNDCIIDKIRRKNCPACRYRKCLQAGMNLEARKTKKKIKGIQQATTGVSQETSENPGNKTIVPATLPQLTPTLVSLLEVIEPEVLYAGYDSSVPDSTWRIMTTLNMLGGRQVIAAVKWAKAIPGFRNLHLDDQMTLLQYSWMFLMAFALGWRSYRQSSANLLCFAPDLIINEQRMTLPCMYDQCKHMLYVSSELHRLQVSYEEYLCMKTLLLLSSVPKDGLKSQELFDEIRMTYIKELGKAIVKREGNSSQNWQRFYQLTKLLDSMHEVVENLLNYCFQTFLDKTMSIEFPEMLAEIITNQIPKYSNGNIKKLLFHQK
Summary of the method: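 Agonist mode in a HeLa line carrying a GRE-controlled beta-lactamase reporter. Compounds act for 18 h at 37 C before a 2 h room-temperature FRET substrate step and fluorescence reading.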

[19] = molecular target: Glucocorticoid receptor (Homo sapiens) (UniProt P04150); test: qHTS assay to identify small molecule antagonists of the glucocorticoid receptor (GR) signaling pathway (AID 720692; active = well fitted inhibition curve with a large enough effect in the signal ratio in the repeat runs, not every such curve was filed as active; the % refers to the signal ratio; note: potency is the fitted concentration of half-maximal effect)
Summary of the method: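 Cells plated, rested 4 h at 37 C/5% CO2; compounds in DMSO pin-transferred; dexamethasone added to 5 nM final; 18 h at 37 C; B/G FRET substrate added, 2 h room temperature; fluorescence measured.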

[20] = qHTS assay to test for compound auto fluorescence at 460 nm (blue) in HEK293 cell free culture (AID 720681)
Summary of the method: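 Test compounds were pinned into cell-free culture medium (DMEM with 10% FBS) and fluorescence was read directly at Ex/Em 405/460 nm. Signals were expressed as fluorescence equivalents of triamterene, with DMSO vehicle as control.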

Structure (SMILES)	Potency [1]	Potency [2]	Potency [3]	Potency [4]	outcome [5]	Potency [6]	Potency [7]	Potency [8]	Potency [9]	Potency [10]	Potency [11]	Potency [12]	Potency [13]	outcome [14]	Potency [15]	outcome [16]	Potency [17]	Potency [18]	Potency [19]	outcome [20]
C=C(C)C1CC=C(C)CC1 (stereo not given)	inactive	inactive	inactive	inactive	inactive	inactive	inactive	inactive	inactive	inactive	inactive	inactive	–	–	–	–	–	–	–	–
c1ccncc1	inactive	inactive	inactive	inactive	inactive	inactive	inactive	inactive	inactive	inactive	inactive	inactive	inactive	inactive	–	–	–	–	–	–
Cc1cccc(C(=O)O)c1	inactive	inactive	inactive	inactive	inactive	inactive	inactive	inactive	inactive	–	inactive	inactive	inactive	–	inactive	inactive	inactive	–	–	–
COc1ccc(OC)c(C(O)CNC(=O)CN)c1 (stereo not given)	inactive	inactive	inactive	inactive	inactive	inactive	inactive	–	inactive	inactive	inactive	–	inactive	inactive	–	–	–	inactive	inactive	–
c1ccc2c(c1)c1cccc3ccc4cccc2c4c31	inactive	inactive	inactive	inactive	inactive	inactive	inactive	inactive	inactive	inactive	inactive	inactive	inactive	–	–	–	inactive	48.6 µM (active) and inactive	inactive	–
COc1cc([C@@H]2c3cc4c(cc3[C@H](O)[C@H]3COC(=O)[C@H]23)OCO4)cc(OC)c1OC	inactive	inactive	inactive	inactive	inactive	inactive	26.6 nM (active) and 24.3 nM (active)	29.8 nM (active) and 19.3 nM (active)	29.8 nM (active) and 21.7 nM (active)	inactive	inactive	43.2 nM (active)	inactive	–	37.9 nM (active)	–	inactive	inactive	–	–
CC(=O)c1ccccn1	inactive	inactive	inactive	inactive	inactive	inactive	–	–	inactive	inactive	inactive	inactive	–	–	–	–	–	–	–	inactive
Nc1ncn([C@@H]2O[C@H](CO)[C@@H](O)[C@H]2O)c(=O)n1	inactive	inactive	inactive	inactive	inactive	–	1.88 µM (active) and 1.54 µM (active)	1.88 µM (active) and 1.22 µM (active)	841 nM (active) and 386 nM (active)	–	inactive	5.31 µM (active) and 9.69 µM (active)	inactive	inactive	3.38 µM (active) and 1.1 µM (active)	inactive	inactive	inactive	3.01 µM (active) and 1.74 µM (active)	–
